Article PMC5540273 (PLoS ONE, 2017)

Legend:
Details in all cases: concentration: 1 μM, replicates: in singlicate; n = 1
ADCK4 = system: ADCK4
AKT1 = system: AKT1
AKT2 = system: AKT2
AKT3 = system: AKT3
ALK = system: ALK
AMPK-alpha1 = system: T1, AMPK-alpha1
T1 construct: gene PRKAA1

AMPK-alpha2 = system: T2, AMPK-alpha2
T2 construct: gene PRKAA2

ANKK1 = system: ANKK1
ARK5 = system: T3, ARK5
T3 construct: gene NUAK1

ASK1 = system: T4, ASK1
T4 construct: gene MAP3K5

ASK2 = system: T5, ASK2
T5 construct: gene MAP3K6

AURKA = system: AURKA
AURKB = system: AURKB
AURKC = system: AURKC
AXL = system: AXL
BIKE = system: T6, BIKE
T6 construct: gene BMP2K

BLK = system: BLK
BMPR1A = system: BMPR1A
BMPR1B = system: BMPR1B
BMPR2 = system: BMPR2
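Also: KINOMEscan kinase panel screen.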

Compound	%Inh (ADCK4)	%Inh (AKT1)	%Inh (AKT2)	%Inh (AKT3)	%Inh (ALK)	%Inh (AMPK-alpha1)	%Inh (AMPK-alpha2)	%Inh (ANKK1)	%Inh (ARK5)	%Inh (ASK1)	%Inh (ASK2)	%Inh (AURKA)	%Inh (AURKB)	%Inh (AURKC)	%Inh (AXL)	%Inh (BIKE)	%Inh (BLK)	%Inh (BMPR1A)	%Inh (BMPR1B)	%Inh (BMPR2)
CCNC(=O)/C=C/c1n[nH]c2cc(Sc3ccccc3C(=O)NC)ccc12	0%	6%	18%	3%	2%	7%	14%	5%	10%	0%	0%	86%	97.4%	84%	76%	48%	7%	12%	30%	1%
CC(=O)Nc1cn2nc(Oc3cccc(NC(=O)c4cccc(C(F)(F)F)c4)c3)ccc2n1	9%	20%	0%	16%	9%	0%	8%	0%	12%	0%	0%	0%	60%	74%	51%	18%	98.2%	10%	0%	0%
O=C(Nc1n[nH]c2nc(-c3ccccc3O)ccc12)C1CC1 [SB-711880]	17%	0%	0%	0%	0%	90%	0%	0%	0%	0%	34%	31%	81%	6%	18%	41%	0%	0%	0%	8%
Cc1ccc(NC(=O)c2cccc(N3CCCCC3)c2)cc1-c1ccc(C(=O)NCC2CC2)cc1 [GSK1917008]	1%	0%	8%	2%	19%	0%	28%	3%	28%	12%	11%	0%	0%	7%	5%	13%	72%	0%	2%	0%
COc1cccc2c(-c3ccncc3)c(-c3ccc(F)cc3)nn12 [GW468513]	38%	0%	34%	5%	27%	0%	18%	11%	19%	0%	0%	0%	0%	17%	13%	26%	49%	0%	0%	7%
Cc1nn2c(=O)cc(N3CCO[C@H](C)C3)nc2n1Cc1cccc(Cl)c1Cl [GSK2373693]	2%	0%	7%	4%	22%	0%	11%	0%	0%	8%	0%	35%	17%	6%	4%	17%	17%	35%	0%	35%
Cc1ccc(-c2ccc3occ(-c4ccc(S(C)=O)cc4)c3c2)nn1 (stereo not shown)	0%	2%	12%	9%	0%	0%	1%	0%	16%	0%	0%	0%	3%	0%	0%	0%	0%	15%	0%	0%
Nc1cccc(-c2ccc3c(N)n[nH]c3c2)c1 [GSK2193613]	16%	0%	0%	23%	0%	0%	16%	16%	0%	0%	0%	10%	0%	46%	0%	82%	87%	0%	89%	3%
CN(c1ccc(F)c(NC(=O)c2cccc(OC(C)(C)C#N)c2Cl)c1)c1ccc2nc(NC(=O)C3CC3)sc2n1	0%	2%	4%	0%	46%	0%	0%	0%	0%	0%	6%	22%	4%	0%	6%	0%	96.3%	0%	0%	0%
CC(C)c1nc(-c2cccc(NS(=O)(=O)c3c(F)cccc3F)c2)c(-c2ccnc(Nc3ccc(N4CCOCC4)nc3)n2)s1.Cl [GSK1723980]	100%	0%	11%	0%	19%	74%	91.4%	5%	1%	0%	20%	41%	42%	50%	74%	19%	99.8%	67%	99.7%	0%
Nc1ncnc2scc(-c3ccc(NC(=O)Cc4cc(F)ccc4F)cc3)c12.O=C(O)C(F)(F)F [SB-731254-M]	3%	0%	0%	9%	18%	18%	11%	49%	2%	10%	21%	53%	98.6%	45%	36%	7%	36%	22%	10%	0%
CNc1nccc(-c2ccc3c(N)n[nH]c3c2)n1 [GSK2206003]	26%	0%	0%	0%	33%	0%	0%	33%	0%	0%	0%	8%	0%	46%	0%	94.1%	54%	7%	71%	6%
CN(c1ccc2c(c1)nc(NCc1ccccc1)n2C)c1ccnc(Nc2ccc(CS(C)(=O)=O)cc2)n1.Cl [GW811603]	7%	0%	0%	1%	49%	2%	0%	0%	0%	9%	0%	87%	79%	63%	85%	24%	39%	0%	4%	22%
Cc1cccc(Nc2nc(NCCN)ncc2C(N)=O)c1 [GSK1292139]	42%	0%	0%	0%	46%	0%	0%	94.9%	64%	0%	8%	18%	0%	25%	9%	77%	1%	0%	0%	70%
CSc1ccc(NC2=C(c3ccc(Cl)cc3)C(=O)NC2=O)cc1 [SB-317658]	0%	9%	8%	10%	0%	23%	30%	3%	0%	0%	25%	32%	9%	2%	10%	0%	0%	6%	0%	0%
COc1cccc(CC(=O)N2CCc3cc(-c4cn(C)c5ncnc(N)c45)ccc32)c1 [GSK2608899]	0%	0%	8%	27%	5%	15%	25%	6%	19%	14%	12%	52%	87%	48%	96.2%	21%	36%	6%	6%	0%
O=C(O)C(F)(F)F.O=c1[nH]ccc2nc(N[C@@H]3CCNC3)nc(Nc3ccc4c(c3)S(=O)(=O)CC4)c12 [GSK2181306]	15%	0%	0%	47%	86%	89%	81%	97.4%	99.9%	0%	38%	83%	72%	87%	100%	98.8%	28%	0%	7%	99.5%
